TCR act = T cell receptor activation; primary human leukocytes, anti-CD3, IL-2 HTRF, 48 h; 330,000 tested, under 10 active; Potency, µM (doses to about 9.22 µM), hits mostly activators
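IL-2 release read by HTRF sandwich (Eu cryptate donor, d2 acceptor, 665 nm emission) after 48 hr exposure of primary human leukocytes to compound together with anti-CD3 beads in the absence of co-stimulatory signals.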
CBFb RUNX1 block = CBF-beta/RUNX1 interaction disruption; AlphaScreen CBFb-His/RUNX1-biotin binding, biochemical; 230,000 tested, under 10 active; Potency, µM (titrated, usually from 59.8 µM), most hits filed as inhibitors; Q01196+Q13951
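CBFb-His/RUNX1-biotin, 30 nM each, preincubated 20 min RT; compound 15 min RT; Ni + streptavidin beads 50 ng each, 90 min RT; AlphaScreen read.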
TRPV1 agonist = activates the human vanilloid receptor TRPV1. Q8NER1. TRPV1-expressing cells, Fluo-8 calcium influx, agonist mode. activation, % at 8.33 µM. 0.19% of 320,000 active. AID 540275; in the data active = activation above about 80%; inconclusive = between about 30% and that limit
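TRPV1-expressing cells were cultured overnight at 35.5C and loaded with Fluo-8 calcium dye for 40 to 90 min at room temperature. After a 10 s baseline, compound was added and calcium influx was read kinetically for 3 min (ex 480/em 520 nm).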
TRPV1 PAM = enhances activation of the human vanilloid receptor TRPV1; Q8NER1; TRPV1-expressing cells, Fluo-8 calcium influx, capsaicin EC20 potentiation; potentiation, % at 8.33 µM; 0.02% of 320,000 active; AID 540277; in the data active = potentiation above about 80%; inconclusive = between about 30% and that limit
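Fluo-8 calcium influx in TRPV1-expressing cells, kinetic read (ex 480/em 520 nm). Compound added and read 3 min for agonist activity, followed by capsaicin at EC20 final and 2 min further read for enhancement.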
KinaseGlo FLuc = counter-screen: inhibitors of Kinase-Glo firefly luciferase; Potency, µM (series often up to 38.3 µM), usual class: inhibitors; Q27757; Kinase-Glo luciferase, ATP luminescence, 8 min; 0.28% of 200,000 active; AID 1379; also: nearly all actives have a fitted effect of over 60% in size
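Luminescence was the read-out, taken after 8-minute incubation at ambient temperature. Luciferase turned over luciferin with 10 uM ATP in imidazole pH 7.2 buffer containing KCl, MgCl2, Tween 20 and BSA.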
MBNL1-CUG inh = blocks human MBNL1 binding to CUG repeat RNA. Q9NR56. TR-FRET MBNL1-His/biotin-(CUG)12 binding, 665/545 ratio. Potency, µM (doses to about 57.5 µM), actives largely listed as inhibitors. 0.036% of 280,000 active; active = well fitted inhibition curve with a large enough effect in the signal ratio, with a control signal flat, not every such curve was filed as active; inconclusive = small, poorly fitted or top-dose-only effect, or effect the other way, or a change in a side signal; inactive = no such curve, though single readings can be large or run the other way; the % refers to the signal ratio
Target sequence (Q9NR56 whole entry, looked up): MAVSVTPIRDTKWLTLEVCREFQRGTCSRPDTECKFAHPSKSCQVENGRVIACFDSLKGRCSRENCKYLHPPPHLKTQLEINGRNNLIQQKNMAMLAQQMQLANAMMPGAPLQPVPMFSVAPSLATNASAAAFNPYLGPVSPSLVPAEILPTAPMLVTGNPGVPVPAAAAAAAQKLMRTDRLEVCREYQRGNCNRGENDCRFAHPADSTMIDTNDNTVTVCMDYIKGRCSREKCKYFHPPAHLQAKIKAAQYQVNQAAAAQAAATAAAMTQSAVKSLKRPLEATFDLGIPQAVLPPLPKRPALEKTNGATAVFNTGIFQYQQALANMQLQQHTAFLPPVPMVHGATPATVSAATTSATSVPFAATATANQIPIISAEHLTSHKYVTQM
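Compounds (final 92 nM to 58 uM) are added to His-tagged MBNL1 and biotin-(CUG)12, then terbium anti-His antibody and streptavidin-XL665 (5 nM final). After 60 min at room temperature, the 665/545 nm ratio is read.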
A number is an active result; . = inactive; ? = inconclusive; / = not tested or not shown; [ ] = dose if it differs, or a comment. Compounds with a hit are over-represented: about 0.35% of the library has one in this group of screens. Unless noted, calls follow the shape of the dose curve; as a rule, active = well fitted curve in the direction sought with a large enough effect; inconclusive = small, poorly fitted or top-dose-only effect, or another doubt; inactive = no such curve, though single readings can be large; an effect the other way counts as inactive or inconclusive.

SMILES	TCR act	CBFb RUNX1 block	TRPV1 agonist	TRPV1 PAM	KinaseGlo FLuc	MBNL1-CUG inh
Nc1cc(Cl)c([N+](=O)[O-])cc1O	/	.	/	/	/	/
Brc1ccc(-c2nc(-c3ccccn3)no2)o1	.	.	.	.	13µM	.
CC1CCN(C2=NC(=O)/C(=C/c3cccc(O)c3)S2)CC1	.	/	?	.	/	?
COc1ccc(C(=O)Nc2ccccc2C(=O)N/N=C/c2ccco2)cc1	.	.	.	.	2.82µM	?
c1ccc(C(c2cccc3c2ccc2ccccc23)[C@H](c2ccccc2)c2cccc3c2ccc2ccccc23)cc1 (stereo not given in full)	/	/	/	/	.[7.66 µM]	/
O=C(NCc1cccnc1)C1CCN(C(=O)c2ccc(Cl)cc2Cl)CC1	.	.	.	.	.	.
CN1[C@H]2CC(OC(=O)[C@H](CO)c3ccccc3)C[C@H]1[C@H]1O[C@H]12 (stereo not given in full)	/	.	/	/	/	/
COC(=O)c1c(NC(=O)C(=O)N2CCOCC2)sc2c1CCCC2	.	/	87	.	/	.
Cc1ccc(Nc2nc(C)nc3c2oc2ccccc23)cc1	.	.	88.2	.	/	.
COc1ccc(/C=N/Nc2nonc2N)c(OC)c1	.	.	.	.	.	.
COC(=O)C1=C(C(=O)OC)[C@@H]2N(C)c3ccc(OC)cc3[C@@]23C[C@@H](C(=O)OC)N(S(=O)(=O)c2c(C)noc2C)C3=N1	/	.[13.1 µM]	/	/	.[7.66 µM]	/
c1c[nH]cn1	/	.	/	/	/	/
CC1CCN(C(=O)CCCOc2ccc(Cl)cc2)CC1	.	.	80	.	.	.
O=S(=O)(Nc1c(S(=O)(=O)c2ccccc2)c2nc3ccccc3nc2n1C1CCCCC1)c1ccccc1	.	.	.	.	.	/
C=CC1=C2C=C(C3CC3)N(C3CCCCC3)C=C2C(=O)C(C)(OC(=O)c2ccco2)C1=O (stereo not given)	/	.[13.1 µM]	/	/	.[7.66 µM]	/
COC(=O)c1c(NC(=O)C(=O)N2CCOCC2)sc2c1CCC2	.	/	?	.	/	.
CN(C)CCC(=O)[C@@]1(O)CC[C@H]2[C@H]3CC=C4C[C@@H](O)CC[C@]4(C)[C@H]3CC[C@]21C	/	/	/	/	.[7.66 µM]	/
CCCCOC(=O)Nc1ccc(C(N)=O)cc1	.	.	.	.	.	.
Fc1ccc(Nc2ncnc3sc4c(c23)CCC4)cc1	.	.	81	.	.	.
COc1ccc(-c2nc3ccccc3[nH]2)cc1	.	.	.	.	8.9µM	.
CCNC(=S)NNC(=O)c1cc(-c2ccc(OCC)cc2)nc2ccccc12	.	.	.	.	1µM	.
O=C(Nc1ccccc1)N1CCCN(c2nccc(C(F)(F)F)n2)CC1	.	.	87	.	/	.
O=C(Nc1ccncc1)c1ccc(Br)cc1	/	/	113	.	/	.
COc1ccc(Nc2nc(C)nc3c2oc2ccccc23)cc1	.	/	98.2	.	/	.
N/C(=N\OC(=O)c1ccc(F)cc1)c1ccccc1	.	.	.	.	8.9µM	.
SMILES	TCR act	CBFb RUNX1 block	TRPV1 agonist	TRPV1 PAM	KinaseGlo FLuc	MBNL1-CUG inh
CCCCN1CCC[C@H]1CNC(=O)c1cc(C#N)c2ccccc2c1OC	/	.	/	/	/	/
COc1ccc(/C=C/C(=O)c2cccs2)c(OC)c1	/	.	/	/	.	/
COc1ccc(Nc2nc(NCc3ccco3)nc(N3CCOCC3)n2)cc1	.	.	86	.	/	.
CCC(C)Sc1cccc(-c2nc3cc(C)ccn3c2NCc2ccccc2)c1 (stereo not given)	.	/	93	.	/	/
C/C(=N\NC(=O)c1cccc2ccccc12)c1cccs1	.	/	.	.	/	.
CCOC(=O)/C(=C/C=C1\Sc2cc(C)c(C)cc2N1CC)C(C)=O	.	.	105.7	.	.	?
COc1cc(CN2CCN(c3cccc(C)c3C)CC2)cc(Br)c1O	.	.	.	.	.	.
O=C(Nc1cc2ccccc2oc1=O)c1ccccc1	.	.	.	.	11µM	.
c1ccc(CN2CCN(c3ncnc4c3[nH]c3ccccc34)CC2)cc1	.	.	80	.	.	.
O=C(CCCOc1ccc(Cl)cc1Cl)Nc1ccccn1	.	.	.	.	.	.
N#CCSc1nc2[nH]ncc2c(=O)n1-c1ccccc1Br	.	.	.	.	10µM	?
COc1cccc(CCNC(=O)c2ccc(C#N)cc2)c1	.	.	?	.	/	.
O=C(N/N=C/c1ccc(Br)s1)c1ccccn1	.	.	87	.	?	?

Screening results as filed in PubChem BioAssay.
